A short description of test [1]: qHTS for Inhibitors of Plasmodium falciparum (DD2) proliferation (AID 504314).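 Also: parasite DNA measured by SYBR Green fluorescence after red cell lysis; plate controls were DMSO vehicle for no effect and artemisinin wells for full effect.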 Put shortly: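 SYBR Green DNA-fluorescence growth assay: infected RBCs at 0.3% parasitemia, 2.5% hematocrit, 72 h compound exposure, 37C, 5% CO2; overnight lysis with dye at RT; normalized to 0.29 uM artemisinin and vehicle.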
A short description of test [2]: qHTS for Inhibitors of Plasmodium falciparum (GB4) proliferation (AID 504315).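 Also: 0% = DMSO vehicle and -100% = 0.29 µM artemisinin control; nearly all actives have a fitted effect of over 50% in size.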 Put shortly: (§1)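 Parasite growth measured as SYBR Green DNA fluorescence (ex 485, em 535 nm) after overnight lysis following 72 h culture at 37 °C, 0.3% parasitemia, 2.5% hematocrit. Values normalized against DMSO and 0.29 uM artemisinin controls, with plate-stack correction.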
A short description of test [3]: qHTS for Inhibitors of Plasmodium falciparum (7G8) proliferation (AID 504316).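 Also: series mostly up to about 6.7 µM; 0% = DMSO vehicle and -100% = 0.29 µM artemisinin full kill; nearly all actives have a fitted effect of over 65% in size.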 Put shortly:
as §1
(qHTS replaces the single test concentration by a dilution series.)

A short description of test [4]: qHTS for Inhibitors of Plasmodium falciparum (HB3) proliferation (AID 504318).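 Also: 0% = DMSO vehicle and -100% = artemisinin control; nearly all actives have a fitted effect of over 60% in size.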 The procedure, abridged: as §1
A short description of test [5]: qHTS for Inhibitors of Plasmodium falciparum (CP250) proliferation (AID 504320).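 Also: plate controls were DMSO vehicle for no effect and 0.29 µM artemisinin control for full effect.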 Put shortly:
as §1

Test [6] concerns the target Atrial natriuretic peptide receptor 1 (Homo sapiens) (UniProt P16066). As to the kind of experiment: Natriuretic polypeptide receptor (hNpr1) antagonism - Pilot CMLD screen (AID 1347052; calls by dose curve;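 also: cGMP level read as GloSensor luciferase luminescence after agonist stimulation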; also: potency is read from the fitted curve at half-maximal effect).

Results filed as inconclusive are left out. Values without a mark were called inactive. Calls of active or inactive are those of the source. Unless noted, calls follow the shape of the dose curve; as a rule, active = well fitted curve in the direction sought with a large enough effect; inconclusive = small, poorly fitted or top-dose-only effect, or another doubt; inactive = no such curve, though single readings can be large; an effect the other way counts as inactive or inconclusive.

Sequence of Atrial natriuretic peptide receptor 1 (Homo sapiens) (P16066 whole entry, looked up): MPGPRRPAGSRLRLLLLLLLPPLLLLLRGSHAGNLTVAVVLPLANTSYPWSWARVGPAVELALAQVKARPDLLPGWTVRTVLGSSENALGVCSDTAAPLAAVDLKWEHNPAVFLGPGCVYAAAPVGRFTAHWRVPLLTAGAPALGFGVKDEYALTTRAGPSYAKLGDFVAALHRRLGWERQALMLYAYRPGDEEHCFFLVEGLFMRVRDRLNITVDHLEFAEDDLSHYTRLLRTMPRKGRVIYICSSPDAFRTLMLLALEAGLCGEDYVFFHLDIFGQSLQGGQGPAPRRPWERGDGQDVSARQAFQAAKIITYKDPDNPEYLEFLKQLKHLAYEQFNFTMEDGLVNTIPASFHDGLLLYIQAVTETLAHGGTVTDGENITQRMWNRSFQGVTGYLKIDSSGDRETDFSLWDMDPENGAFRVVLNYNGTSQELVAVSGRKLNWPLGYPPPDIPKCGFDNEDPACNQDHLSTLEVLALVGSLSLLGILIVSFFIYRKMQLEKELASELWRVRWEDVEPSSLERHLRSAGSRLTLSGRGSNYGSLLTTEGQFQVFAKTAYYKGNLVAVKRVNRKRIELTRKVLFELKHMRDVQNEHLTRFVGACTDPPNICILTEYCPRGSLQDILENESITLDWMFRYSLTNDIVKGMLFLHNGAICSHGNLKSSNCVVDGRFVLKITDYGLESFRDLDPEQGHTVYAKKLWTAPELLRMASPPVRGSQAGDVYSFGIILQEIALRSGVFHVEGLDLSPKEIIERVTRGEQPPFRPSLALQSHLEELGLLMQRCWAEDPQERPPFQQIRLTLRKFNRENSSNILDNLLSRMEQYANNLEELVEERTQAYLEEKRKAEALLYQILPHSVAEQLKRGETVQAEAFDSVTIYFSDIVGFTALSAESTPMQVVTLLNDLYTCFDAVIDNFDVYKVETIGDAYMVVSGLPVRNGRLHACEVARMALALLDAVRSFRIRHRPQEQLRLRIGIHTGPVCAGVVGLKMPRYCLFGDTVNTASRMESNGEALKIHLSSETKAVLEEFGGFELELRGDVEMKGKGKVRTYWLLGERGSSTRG

`COC(=O)C1=C(C)[C@@H](O)[C@@H](C)[C@](C)(c2cc(OC)c(C)c(OC)c2COc2ccccc2)O1`: the Potency entry in test [1], in test [2], in test [3], in test [4], in test [5] and in test [6] was “inactive” in each case.

Consider `CCN1C(=O)NC(c2cccc(F)c2)C(C(C)=O)=C1C` (stereo unspecified), for which the Potency result in test [1], in test [2], in test [3], in test [4], in test [5] and in test [6] was “inactive” each time.

For `C[C@H]1C(C(=O)N2CCCC2)=Cc2[nH]c(=O)[nH]c2C=C1c1ccccc1`, the Potency result in test [1], in test [2], in test [3], in test [4], in test [5] and in test [6] was “inactive” in each case.

Regarding `O=C(NN=C1C[C@@H](O)[C@H](O)[C@H]2[C@@H]3C(=O)N(C4CCCCC4)C(=O)[C@@H]3CC[C@H]12)OCc1ccccc1`, the Potency result in test [1], in test [2], in test [3], in test [4], in test [5] and in test [6] was “inactive” each time.

For the compound `C#CCCCON=C1C[C@@H](O)[C@H](O)[C@H]2[C@@H]3C(=O)N(c4cccc(Oc5ccccc5)c4)C(=O)[C@@H]3CC[C@@H]12`, the Potency entry in test [1], in test [2], in test [3], in test [4], in test [5] and in test [6] was “inactive” in each case.

For `C=C(CCN1C=C(C(=O)OCC)C(c2ccccc2)NC1=O)OC` (stereo unspecified), the Potency result in test [1], in test [2], in test [3], in test [4], in test [5] and in test [6] was “inactive” in each case.

Consider `COC(=O)c1cc(C(=O)OC)n2ccc3cc(OC)c(OC)cc3c12`, for which the Potency result in test [1], in test [2], in test [3], in test [4] and in test [5] was “inactive” each time. Moreover, the Potency in test [6] was 531 nM (active).

`O=C(NN=C1C[C@@H](O)[C@H](O)[C@H]2[C@@H]3C(=O)N(C[C@@H]4CCCO4)C(=O)[C@@H]3CC[C@@H]12)OCc1ccccc1`: the Potency entry in test [1], in test [2], in test [3], in test [4], in test [5] and in test [6] was “inactive” in each case.

With `COCCN1C(=O)NC(c2cccc(C(F)(F)F)c2)C(C(=O)OC)=C1C` (stereo unspecified), the Potency result in test [1], in test [2], in test [3], in test [4], in test [5] and in test [6] was “inactive” throughout.

`CC(=O)OC[C@H]1O[C@H](CC=NOC[C@@H](O)[C@H]2O[C@@H]3OC(C)(C)O[C@H]3[C@@H]2O)C=C[C@H]1OC(C)=O`: the Potency entry in test [1], in test [2], in test [3], in test [4], in test [5] and in test [6] was “inactive” in each case.

As to `CN1c2ccccc2[C@@]2(O)C(=O)[C@@]1(C)[C@@H]1CCC=C[C@H]12`, the Potency result in test [1], in test [2], in test [3], in test [4], in test [5] and in test [6] was “inactive” in each case.

Take `Cc1ccc(S(=O)(=O)OCCc2ccccc2)cc1`: the Potency entry in test [1], in test [2], in test [3], in test [4], in test [5] and in test [6] was “inactive” each time.

Regarding `COC(=O)CCC(=O)OC1(C)C(=O)C=C2C=C(C3CC3)N(Cc3ccc4c(c3)OCO4)C=C2C1=O` (stereo unspecified), in test [1], the activity, negative = inhibition was -0.0348% [at 1.12 µM]. Further, the Potency result in test [2], in test [3], in test [4], in test [5] and in test [6] was “inactive” throughout.

Regarding `COC(=O)[C@H]1[C@H](C)[C@@]2(O)c3ccccc3N(C)[C@@]1(C)[C@H]2O`, the Potency result in test [1], in test [2], in test [3], in test [4], in test [5] and in test [6] was “inactive” each time.

On to `CC=CCCN1C=C(C(C)=O)C(c2ccccc2)NC1=O` (stereo unspecified), for which the Potency entry in test [1], in test [2], in test [3], in test [4], in test [5] and in test [6] was “inactive” in each case.

Regarding `C=CCOC(=O)N[C@@H](CCc1ccccc1)C(C(C)=O)C(C)=O`, the Potency entry in test [1], in test [2], in test [3], in test [4], in test [5] and in test [6] was “inactive” in each case.

Take `CO[C@H](C1CCCCC1)[C@H](C)C=CCC(=O)OCCCc1ccccc1`: the Potency result in test [1], in test [2], in test [3], in test [4], in test [5] and in test [6] was “inactive” throughout.

As for `CC(=O)OC[C@H]1O[C@@H](ON=C[C@@H](C)[C@H](OCc2ccccc2)C(C)C)[C@@H](OC(C)=O)[C@@H](OC(C)=O)[C@@H]1OC(C)=O`, the Potency result in test [1], in test [2], in test [3], in test [4], in test [5] and in test [6] was “inactive” each time.

Regarding `COC(=O)CC=C1c2ccccc2[C@@H](OC)[C@@H]1C`, the Potency result in test [1], in test [2], in test [3], in test [4], in test [5] and in test [6] was “inactive” each time.

Turning to `C=C(C)C(O)C=Cc1ccc(Br)cc1` (stereo unspecified), the Potency result in test [1], in test [2], in test [3], in test [4], in test [5] and in test [6] was “inactive” throughout.

Take `C#CCCCON=C1C[C@@H](O)[C@H](O)[C@H]2[C@@H]3C(=O)N(C[C@@H]4CCCO4)C(=O)[C@@H]3CC[C@@H]12`: the Potency entry in test [1], in test [2], in test [3], in test [4], in test [5] and in test [6] was “inactive” in each case.

`C#C[C@@H]1C=C[C@H](Oc2ccc(OC)cc2)[C@H](CO)O1`: the Potency result in test [1], in test [2], in test [3], in test [4], in test [5] and in test [6] was “inactive” each time.

Consider `C=C(C(C)=O)C(O)c1ccc([N+](=O)[O-])cc1` (stereo unspecified), for which the Potency result in test [1], in test [2], in test [3], in test [4] and in test [5] was “inactive” each time. Also, the Potency in test [6] is 1880 nM (active).

`COC(=O)CC=C[C@H](C)[C@H](Cc1ccccc1Br)OC`: the Potency entry in test [1], in test [2], in test [3], in test [4], in test [5] and in test [6] was “inactive” each time.

On to `COC(=O)N[C@H](CC(C)=O)c1ccc(F)cc1`, for which the Potency result in test [1], in test [2], in test [3], in test [4], in test [5] and in test [6] was “inactive” throughout.

For the compound `CC=COC(=O)N[C@@H](c1ccccc1)[C@]1(C(=O)OCC)CCCC1=O`, the Potency entry in test [1], in test [2], in test [3], in test [4], in test [5] and in test [6] was “inactive” in each case.

These data come from PubChem BioAssay (NCATS).
